PubChem BioAssay AID1159606 (Sanford-Burnham Center for Chemical Genomics, 2016)
Among all 360,000 compounds or so, about 7,300 (2%) were called active. Shown is part of a subset that was picked to be rich in actives. Unmarked numbers belong to inactive results. Rule as the data show it: active = inhibition above about 50%; inactive = the rest.

Test: inhibitors of TWEAK-Fn14 signaling, primary screen, luciferase reporter cells, uHTS (AID 1159606)
Conditions: TWEAK-stimulated Fn14 reporter cells, luciferase luminescence, 8 h; at 10 µM; active compounds read high

Compound	inhibition
CC(NC(=O)COC(=O)Cn1cc(C(F)(F)F)ccc1=O)c1ccccc1 (centres undefined)	19.7%
C[C@H]([C@@H](O)[C@@H](O)[C@@H](C)C(C)(C)C)[C@H]1CC[C@H]2C3CC[C@H]4C[C@H](OS(=O)(=O)O)[C@@H](OS(=O)(=O)O)C[C@]4(C)[C@H]3CC[C@]12C (some centres undefined)	3.39%
O=C1NC[C@H](CCCCN2C[C@H](Cc3ccc(O)cc3)N(CC3CCCCC3)C(=O)C2=O)N(CCc2ccccc2)C1=O	2.86%
Cc1ccc(CN(CC(=O)NCC2CCCO2)S(=O)(=O)c2ccc(C)cc2)cc1 (centres undefined)	5.7%
O=C(NCC(=O)N1CCN(c2ccccc2F)CC1)c1cccs1	-8.04%
CC(=NCc1ccco1)c1c(C(F)(F)F)[nH]n(-c2nc3ccccc3s2)c1=O	75.8% (active)
COc1ccc2nc(Nc3nc(-c4cc5ccccc5oc4=O)cs3)sc2c1	64.4% (active)
Clc1ccc(-c2cccc3nccn23)cc1	-3.21%
C=CCc1cc(S(=O)(=O)c2ccc(O)c(CC=C)c2)ccc1O	30.9%
Cc1cc(C)n2c(NCc3ccccc3)c(CC(C)C)nc2n1	-7.32%
O=C(NC1CC1)c1ccc(-c2ccccc2)cc1	-4.49%
CCCCNC(=O)C[C@@H]1C[C@@]2(C(=O)OCC)CCC=C2N(Cc2cccc3ccccc23)C1=O	14.7%
CC(=O)c1ccc(OCC(=O)N(C)C2CCS(=O)(=O)C2)cc1 (centres undefined)	0.02%
CCCCOCCCNC(=O)C[C@@H]1C[C@@]2(C(=O)OC)CCCCC=C2N(CCC2=CCCCC2)C1=O	11%
O=[N+]([O-])c1ccccc1/C=N/n1c(COc2ccccc2)n[nH]c1=S	17.8%
Cn1c(SCC(=O)Nc2ccc(N3CCOCC3)cc2)nnc1C(F)(F)F	-2.56%
OCCC1CN(Cc2cccc(O)c2)CCN1CCc1ccccc1 (centres undefined)	15.9%
CC1CN(C(=O)c2cc(COc3c(F)cccc3F)on2)CCN1C (centres undefined)	-6.71%
Cc1cccc(C)c1-n1nnnc1C1(C)CCC(=O)N1CCOc1ccccc1 (centres undefined)	-0.09%
CC(=O)C1=C(C)NC(C)=C(C(C)=O)C1c1cn(-c2ccccc2)nc1-c1cccs1	-6.98%
COc1ccc(/C=N/NC(=O)C(C)N(c2ccc(OC)cc2)S(C)(=O)=O)cc1 (centres undefined)	6.28%
CC(C)c1ccc(OCC(O)Cn2cnc3ccccc32)cc1 (centres undefined)	-16.5%

Compound	inhibition
Cc1cc(N/C=C\C(=O)c2ccc(Cl)c(Cl)c2)no1	-21%
COC(=O)N(C)C[C@@H]1OCc2cnnn2CCCC(=O)N([C@@H](C)CO)C[C@@H]1C	19.1%
CCOC(=O)c1c(C)[nH]c2c1-c1ccccc1C(=O)C2=O	101% (active)
C[C@H](CO)N1C[C@H](C)[C@H](CN(C)C(=O)Nc2ccc(C(F)(F)F)cc2)Oc2c(NC(=O)c3ccncc3)cccc2C1=O	7.86%
Cc1ccc(NC(=O)c2ccco2)cc1	-27.8%
O=C(CN1C(=O)NC(Cc2c[nH]c3ccccc23)C1=O)Nc1ccccc1C(F)(F)F (centres undefined)	29.8%
CCOc1ccc(C(=O)Nc2ccc(CN3CCOCC3)cc2)cc1Cl	-17.1%
CCN(CC)c1ncnc2c1ncn2[C@H]1CN(Cc2cccs2)C[C@@H](CO)O1	-23.3%
CCCNCc1cc(OCC)c(OCC(=O)Nc2ccccc2)cc1Br	3.35%
CC(C)NC(=O)N1Cc2cc(C(=O)NCC(F)(F)F)nc(-c3cccc(-c4cc5ccccc5o4)c3)c2[C@@H]1CCO	37.6%
COc1ccc(C(=O)O)cc1S(=O)(=O)NCc1cccnc1	16.8%
Cc1ccc2cc3cc(C(=O)N4CCCCCC4)oc3nc2c1	50.1% (active)
O=C(CNC(=O)C(c1ccccc1)c1ccccc1)N/N=C\c1ccc2c(c1)OCO2	-46.1%
O=C(NCc1ccccc1)C1c2ccccc2OCC(=O)N1C1CC1 (centres undefined)	4.34%
O=C(CSc1ncnc2scc(-c3ccccc3)c12)NCc1ccc2c(c1)OCO2	27.4%
CCOc1ccc(C(=O)NC(=S)Nc2ccc(N3CCOCC3)c(Cl)c2)cc1[N+](=O)[O-]	62.8% (active)
Cc1ccccc1S(=O)(=O)NC(=O)C1(C)CCN1C(=O)C1(c2ccccc2)CCCC1 (centres undefined)	0.78%
Oc1c(Cl)cc(Cl)c(Cl)c1Cc1c(O)c(Cl)cc(Cl)c1Cl	64% (active)
CCOC(=O)C1CCCN(C(=O)c2cc(-c3cccs3)oc2C)CC1 (centres undefined)	31.6%
O=C(CNS(=O)(=O)c1cccc(C(F)(F)F)c1)Nc1ccccc1F	-3.29%
Cc1cc(Cl)c(S(=O)(=O)Nc2ccc3c(c2)OCCO3)cc1OCC(N)=O	86.8% (active)
COc1ccc(N(C)C(=O)CCS(=O)(=O)c2cccc3nsnc23)cc1	36.5%
